We go through 35 compounds from PubChem BioAssay AID1053125 (Broad Institute, 2014).

Each structure is given as a SMILES string. Measured potencies and affinities stand elsewhere. Activity calls are given as the source filed them.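 Rule for the calls: active = viability loss whose fitted half-maximal concentration is at most twice the top valid tested dose; inconclusive = flat curve with 30 to 70% loss, or poor fit; inactive = the rest.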

This assay can be described thus: HepG2 cell cytotoxicity, dose response, cytotoxicity control, ATP luminescence, cherry-pick, set 6 (AID 1053125).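 Note: negative values mean loss of viability signal.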 Conditions: HepG2 viability, ATP luminescence (CellTiter-Glo), 72 h; series mostly up to 26 µM; activity change, negative = cytotoxicity: at the top concentration.
In the case of `Nc1ccc2nc(-c3ccccc3)cnc2c1`, the “activity change, negative = cytotoxicity” value was -12.3% (inactive).
`Cc1ccc2nc3c(cc(S(=O)(=O)c4ccccc4)c(=N)n3Cc3ccco3)c(=O)n2c1`: the “activity change, negative = cytotoxicity” value was -15.1% (inactive).
For `O=C(O)c1ccc(-c2ccc(/C=C3\NC(=O)N(Cc4ccc(Cl)cc4)C3=O)o2)cc1`, the “activity change, negative = cytotoxicity” value is 9.07% (inactive).
On to `Cc1cc(-n2c(=O)c(C#N)cc3c(=O)n4ccccc4nc32)no1`, for which the “activity change, negative = cytotoxicity” value is -0.148% (inactive).
For the compound `CNC(=O)c1ccc(NC(=O)c2cccc(C(F)(F)F)c2)cc1`, the “activity change, negative = cytotoxicity” value is 18.7% (inactive).
In the case of `N#Cc1c(NCCCO)nc(NCc2ccccc2)c2c1CCN(Cc1ccccc1)C2`, the “activity change, negative = cytotoxicity” value was -14.7% (inactive).
As for `Cc1nc2ccccc2c2oc(C(=O)NCCCN3CCC(C)CC3)cc12`, the “activity change, negative = cytotoxicity” value is -12.2% (inactive).
In the case of `O=C1c2ccccc2S(=O)(=O)c2cc(N3CCC(C(=O)N4CCCCC4)CC3)ccc21` it was -6.38% (inactive); in that of `Cc1noc(C)c1-c1ccc(C(=O)NCCc2ccccc2)c2occc12`, -14.3% (inactive).
As to `CN(C)/C=C/C(=O)c1c(F)cccc1F`, the “activity change, negative = cytotoxicity” value is 12% (inactive).
Next, `COc1ccc(C(=O)c2sc3nc(-c4ccc(OC)cc4)ccc3c2N)cc1`: -0.796% (inactive).
As to `Cc1ccc2c(c1)-c1c(cnn1CC(=O)Nc1ccccc1N1CCN(C)CC1)CO2`, the “activity change, negative = cytotoxicity” value was -11.7% (inactive).
In the case of `C/C(=N\NC(=O)CC#N)c1cc2ccc(O)cc2oc1=O`, the “activity change, negative = cytotoxicity” value was 2.89% (inactive).
Consider `C=Cc1ccc(Cn2c(C)c(C(=O)NCc3cccc(C)c3)sc2=O)cc1`, for which the “activity change, negative = cytotoxicity” value is 3.39% (inactive).
For `CC(C)OCCCn1c(=N)c(C(N)=S)cc2c(=O)n3ccccc3nc21`, the “activity change, negative = cytotoxicity” value was -3.52% (inactive).
With `COc1ccc(S(=O)(=O)Cc2ccc(C(=O)N3CCN(Cc4ccccc4)CC3)o2)cc1`, the “activity change, negative = cytotoxicity” value was 13.9% (inactive).
With `CC(C)C(=O)Nc1sc2c(c1C(N)=O)CCN(Cc1ccccc1)C2`, the “activity change, negative = cytotoxicity” value was -11% (inactive).
As to `Cc1oc(/N=C/c2ccc(O)cc2O)c(C#N)c1C`, the “activity change, negative = cytotoxicity” value is -16.4% (inactive).
Next, `COCCNC(=O)c1cc2c(=O)n3cccc(C)c3nc2n(Cc2ccncc2)c1=N`: -8.89% (inactive); `CCn1c(=N)c(C(=O)NCCCOC)cc2c(=O)n3cccc(C)c3nc21`: 65.3% (inactive).
In the case of `COc1ccc(C2CC(c3cccs3)=NN2c2nc(C)c(C(C)=O)s2)cc1OC` (stereo not given) it was -14.8% (inactive); in that of `CCN(CC)c1ccc2cc(C#N)c(=O)oc2c1`, 3.25% (inactive).
As to `Cc1cccn2c(=O)c(/C=C(\C#N)C(N)=O)c(Oc3ccccc3)nc12`, the “activity change, negative = cytotoxicity” value is -7.13% (inactive).
Next, `Cc1cccn2c(=O)c3cc(C(N)=S)c(=N)n(CCCOC(C)C)c3nc12`: -6.1% (inactive); `CCOc1ccc2nc(NCCNC(=O)CC)c(C#N)cc2c1`: 5.54% (inactive); `Cc1cc2cc(CNC(=O)c3ccco3)ccc2n1C`: -16% (inactive).
As to `S=c1[nH]c2ccc(Cc3ccc4[nH]c(=S)[nH]c4c3)cc2[nH]1`, the “activity change, negative = cytotoxicity” value is -19.2% (inactive).
Turning to `O=c1[nH]c(=O)c2nc(-c3ccc(Cl)cc3)cnc2[nH]1`, the “activity change, negative = cytotoxicity” value is -2.93% (inactive).
Regarding `CCC(C)n1c(=N)c(C#N)cc2c(=O)n3cc(C)ccc3nc21` (stereo not given), the “activity change, negative = cytotoxicity” value is 5.59% (inactive).
With `O=C(CCCN1C(=O)CSc2ncccc21)N1CCN(Cc2ccccc2)CC1`, the “activity change, negative = cytotoxicity” value is -10.3% (inactive).
Turning to `O=C(CCCn1c(=O)c2sccc2n(Cc2cc(=O)n3ccccc3n2)c1=O)NCc1ccco1`, the “activity change, negative = cytotoxicity” value is -8.29% (inactive).
Next, `Cn1c2ccccc2c(=O)c2ccc(F)cc21`: -4.04% (inactive); `COc1ccccc1C(=O)c1cc2ccc(O)cc2oc1=O`: -11% (inactive); `CC1(C)CC(=O)C2=C(C1)OC(N)=C(C#N)[C@@H]2c1ccccc1[N+](=O)[O-]`: -5.15% (inactive).
In the case of `CC(=O)c1cc2c(ccc3ccccc32)oc1=O` it was -0.955% (inactive).
